PLK1 PBD block: qHTS for Inhibitors of PLK1-PDB (polo-like kinase 1 - polo-box domain): Primary Screen; Plk1 PBD binding of FITC phosphopeptide, fluorescence polarization; actives 2.8% (n = 360,000); Potency, µM, for the others: max response, negative = inhibition, most hits filed as inhibitors; Serine/threonine-protein kinase PLK1 (Homo sapiens), P53350; also: potency is read from the fitted curve at half-maximal effect; series mostly up to about 57 µM; % is scaled to controls: 0 for no effect and ±100 for the full control effect; nearly all actives have a fitted effect of over 65% in size
BAZ2B block: qHTS Assay for Inhibitors of BAZ2B; actives 4.4% (n = 360,000); Potency, µM (series often up to 114 µM), inactives show at the top dose activity change, negative = inhibition, most hits filed as inhibitors; AlphaScreen BAZ2B-H3K14Ac peptide displacement; AID 504333, 2011; Bromodomain adjacent to zinc finger domain protein 2B (Homo sapiens), Q9UIF8; also: potency is read from the fitted curve at half-maximal effect; % is scaled to controls: 0 for no effect and ±100 for the full control effect; nearly all actives have a fitted effect of over 60% in size
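Inhibition is scored as reduced AlphaScreen emission. The BAZ2B/b-H3(5-23)K14Ac complex (50 nM each) in PBS pH 7.4, 0.01% Tween-20 meets compound (up to 110 uM) for 30 min at RT before bead addition.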
HP1b chromo inh: HTS for Inhibitors of HP1-beta Chromodomain Interactions with Methylated Histone Tails; actives 0.56% (n = 390,000); AID 540317, 2011; Potency, µM (titrated, usually from 114 µM), for the others: at the highest dose activity change, negative = inhibition, actives largely listed as inhibitors; AlphaScreen HP1-beta / biotin-H3K9me3 peptide binding; Chromobox protein homolog 1 (Homo sapiens), P83916; also: potency is read from the fitted curve at half-maximal effect; nearly all actives have a fitted effect of over 70% in size
Target sequence (P83916 whole entry, looked up): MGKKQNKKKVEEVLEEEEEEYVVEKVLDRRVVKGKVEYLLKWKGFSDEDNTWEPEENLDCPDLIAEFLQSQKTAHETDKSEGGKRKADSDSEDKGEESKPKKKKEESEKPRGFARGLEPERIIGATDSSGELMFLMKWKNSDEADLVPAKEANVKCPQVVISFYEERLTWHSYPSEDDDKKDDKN
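Compound inhibition of the preformed complex between 50 nM HP1-beta and 50 nM biotinylated H3K9me3 peptide was read by AlphaScreen. Buffer was PBS pH 7.4 with 0.01% Tween-20. Incubations ran 30 min at room temperature, with 10 ug/mL donor/acceptor beads.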
JMJD2A Tudor inh: qHTS Assay for Inhibitors of JMJD2A-Tudor Domain. Lysine-specific demethylase 4A (Homo sapiens), O75164. AlphaScreen JMJD2A-Tudor / H3K4me3 peptide binding. Potency, µM (titrated, usually from 114 µM), without a hit: at the highest dose activity change, negative = inhibition, most hits filed as inhibitors. actives 4.4% (n = 390,000); also: potency is read from the fitted curve at half-maximal effect; % is scaled to controls: 0 for no effect and ±100 for the full control effect; nearly all actives have a fitted effect of over 50% in size
G9a inh: qHTS Assay for Inhibitors of Histone Lysine Methyltransferase G9a; Histone-lysine N-methyltransferase EHMT2 (Homo sapiens), Q96KQ7; G9a H3K9 monomethylation, AlphaScreen, 2 h; Potency, µM (series often up to 102 µM), for the others: at the top dose activity, negative = inhibition, usual class: inhibitors; actives 8.8% (n = 350,000); AID 504332, 2011; also: potency is read from the fitted curve at half-maximal effect; % is scaled to controls: 0 for no effect and ±100 for the full control effect; nearly all actives have a fitted effect of over 75% in size
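AlphaScreen detection with an anti-monomethyl H3K9 antibody quantified product after a 2 h room-temperature reaction containing 500 nM biotinylated H3K9 peptide, 20 µM SAM and 20 nM enzyme, which had been preincubated 15 min with compound.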
PI5P4K alpha inh: qHTS for Inhibitors of phosphatidylinositol 5-phosphate 4-kinase (PI5P4K). Phosphatidylinositol 5-phosphate 4-kinase type-2 alpha (Homo sapiens), P48426. PI5P4Kalpha enzyme, ADP-Glo luminescence, 60 min; stronger effect = lower value. max response, %. actives 1.2% (n = 330,000); active = max response of -50% or lower; inconclusive = between -30% and -50%; inactive = -30% or higher; also: value at the top dose of about 77 µM; % is scaled to controls: 0 for no effect and ±100 for the full control effect
Target sequence (P48426 whole entry, looked up): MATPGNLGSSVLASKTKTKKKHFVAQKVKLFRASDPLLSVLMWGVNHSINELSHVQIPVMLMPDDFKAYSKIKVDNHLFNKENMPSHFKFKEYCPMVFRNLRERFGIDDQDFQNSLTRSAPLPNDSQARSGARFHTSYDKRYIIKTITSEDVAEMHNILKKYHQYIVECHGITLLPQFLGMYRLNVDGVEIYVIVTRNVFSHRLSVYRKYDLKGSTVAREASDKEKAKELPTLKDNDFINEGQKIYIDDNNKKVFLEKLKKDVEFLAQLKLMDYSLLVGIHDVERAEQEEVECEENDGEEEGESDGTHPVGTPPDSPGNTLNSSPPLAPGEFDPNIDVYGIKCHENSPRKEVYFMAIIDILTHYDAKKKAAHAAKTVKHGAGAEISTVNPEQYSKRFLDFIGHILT
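Reactions run in 0.038 M HEPES pH 7.4, 0.28 mM EGTA, 0.1% CHAPS and 5% DMSO, with PI5P4Kalpha, substrate, compound and 5 microM ATP final, one hour at room temperature. Readout is ADP-Glo luminescence.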
An asterisk follows results filed as active; [ ] = dose if it differs, or a comment. Hits are enriched below; roughly 12% of the tested compounds scored in any of these assays. Unless noted, calls follow the shape of the dose curve; as a rule, active = well fitted curve in the direction sought with a large enough effect; inconclusive = small, poorly fitted or top-dose-only effect, or another doubt; inactive = no such curve, though single readings can be large; an effect the other way counts as inactive or inconclusive.

Results for CC(=O)c1ccc2c(c1)Nc1ccccc1S2 ?
PLK1 PBD block: -11%; BAZ2B block: 4%; HP1b chromo inh: -1%; JMJD2A Tudor inh: -7%[57.1 µM]; G9a inh: 2.8µM*; PI5P4K alpha inh: -1

Results for COc1ccc(OC)c(CN2CCN(C(=O)c3ccc(F)cc3)CC2)c1 ?
PLK1 PBD block: -5%; BAZ2B block: inconclusive; HP1b chromo inh: inconclusive; JMJD2A Tudor inh: 25µM*; G9a inh: 32µM*; PI5P4K alpha inh: -1

How did CC1CCN(C(=O)CSc2ccc(-c3ccccc3)nn2)CC1 do in these assays?
PLK1 PBD block: 0%; BAZ2B block: inconclusive; HP1b chromo inh: 23%; JMJD2A Tudor inh: 7%; G9a inh: -14%; PI5P4K alpha inh: -5

What do the screens show for `CCOc1ccc2ccccc2c1C(=O)NCC(c1ccc(N(C)C)cc1)N(C)C` (stereo unspecified)?
PLK1 PBD block: -3%; BAZ2B block: -27%[57.1 µM]; HP1b chromo inh: -4%; JMJD2A Tudor inh: -39%; G9a inh: -14%; PI5P4K alpha inh: 9

How did COC(=O)CCS(=O)(=O)c1nc(-c2ccccc2)cc(C(F)(F)F)n1 do in these assays?
PLK1 PBD block: 21µM*; BAZ2B block: 2%; HP1b chromo inh: 57%; JMJD2A Tudor inh: -1%; G9a inh: -24%[12.7 µM]

Results for NNC(=O)c1ccc(-c2cccc([N+](=O)[O-])c2)o1 ?
PLK1 PBD block: 7%; HP1b chromo inh: 34%; JMJD2A Tudor inh: -21%; G9a inh: -2%; PI5P4K alpha inh: -3

How did O=C(NCCc1ccccc1)c1cnc2ccccc2n1 do in these assays?
PLK1 PBD block: 0%; BAZ2B block: 10%; HP1b chromo inh: 19%; JMJD2A Tudor inh: -19%; G9a inh: 25%; PI5P4K alpha inh: -6

What do the screens show for `O=C(NNc1ccc([N+](=O)[O-])cc1)c1ccco1`?
PLK1 PBD block: -4%; BAZ2B block: -11%; HP1b chromo inh: 11%; JMJD2A Tudor inh: -4%; G9a inh: 45µM*; PI5P4K alpha inh: 6

How did Cc1cccc(/C=N/NC(=O)c2ccc3c(c2)OCCO3)c1O do in these assays?
BAZ2B block: 20µM*; G9a inh: 37%

How did Cn1c(-c2ccccc2)cc(=O)c2ccccc21 do in these assays?
PLK1 PBD block: -2%; BAZ2B block: -1%; HP1b chromo inh: 30%; JMJD2A Tudor inh: -13%; G9a inh: 28%[12.7 µM]

Results for COC(=O)c1ccc(C(=O)OC)c(NC(=O)C2CCCO2)c1 (stereo unspecified) ?
PLK1 PBD block: -1%; BAZ2B block: -13%; HP1b chromo inh: 43%; JMJD2A Tudor inh: -8%; G9a inh: -2%; PI5P4K alpha inh: -1

What do the screens show for `CCCCn1c(N)c(Br)c(=O)[nH]c1=O`?
PLK1 PBD block: -9%; BAZ2B block: 0%; HP1b chromo inh: 33%; JMJD2A Tudor inh: -4%; G9a inh: -1%[12.7 µM]; PI5P4K alpha inh: -7

What do the screens show for `CCc1[nH]c(=S)c(C#N)c(-c2ccccc2)c1C(=O)OC`?
PLK1 PBD block: inconclusive; BAZ2B block: -6%; HP1b chromo inh: 20%; JMJD2A Tudor inh: inconclusive; G9a inh: 16µM*; PI5P4K alpha inh: -22

How did Cc1cc(=O)n2[nH]c(=O)c(N=Nc3ccccc3)c2[nH]1 do in these assays?
PLK1 PBD block: -5%; BAZ2B block: inconclusive; HP1b chromo inh: 9%; JMJD2A Tudor inh: inconclusive; G9a inh: -13%[12.7 µM]; PI5P4K alpha inh: -19

What do the screens show for `CC(C)Cn1cc(NC(=O)NCc2ccccc2Cl)c2ccccc2c1=O`?
BAZ2B block: 8%[57.1 µM]; HP1b chromo inh: 42%; JMJD2A Tudor inh: -23%; G9a inh: inconclusive

What do the screens show for `Cc1cccc(OC(=O)n2c(=S)oc3cc(Cl)ccc32)c1`?
PLK1 PBD block: 30µM*; BAZ2B block: -15%; HP1b chromo inh: 3%; JMJD2A Tudor inh: 79µM*; G9a inh: 2.8µM*; PI5P4K alpha inh: -23

What do the screens show for `CCCCCCCC[n+]1cccc(C(=O)N(CC)CC)c1`?
PLK1 PBD block: -10%; BAZ2B block: 8%; HP1b chromo inh: 28%; JMJD2A Tudor inh: inconclusive; G9a inh: -46%[59 µM]; PI5P4K alpha inh: 1

How did COc1ccc(CCNCc2csc3nc4ccccc4n23)cc1OC do in these assays?
PLK1 PBD block: -3%; BAZ2B block: inconclusive; HP1b chromo inh: 10%; JMJD2A Tudor inh: 89µM*; G9a inh: 50µM*; PI5P4K alpha inh: 3

What do the screens show for `O=C(NC(=S)Nc1ccc([N+](=O)[O-])cc1)c1ccco1`?
PLK1 PBD block: -8%; PI5P4K alpha inh: -11

What do the screens show for `CSCc1ccc(C(=O)NCCSc2ccc(Br)cc2)cc1`?
PLK1 PBD block: -24%; BAZ2B block: -2%; HP1b chromo inh: 30%; JMJD2A Tudor inh: -11%; PI5P4K alpha inh: 16

What do the screens show for `O=C(Oc1ccc(C(=S)N2CCOCC2)cc1)c1cccc(Cl)c1`?
PLK1 PBD block: inconclusive; BAZ2B block: -30%; HP1b chromo inh: inconclusive; JMJD2A Tudor inh: -22%; G9a inh: 45µM*; PI5P4K alpha inh: 6

Results for COCCn1c(C)cc(O)c(C(c2cccc(F)c2)N2CCN(c3ccccc3)CC2)c1=O (stereo unspecified) ?
BAZ2B block: 7%; HP1b chromo inh: 31%[57 µM]; JMJD2A Tudor inh: -15%; G9a inh: inconclusive

What do the screens show for `COc1cc(-c2nnc(COC(=O)c3ccc([N+](=O)[O-])o3)o2)cc(OC)c1OC`?
PLK1 PBD block: -18%; PI5P4K alpha inh: 5

What do the screens show for `COc1ccccc1CNC(=O)CS(=O)(=O)c1ccc(C)cc1`?
PLK1 PBD block: -8%; BAZ2B block: 0%; HP1b chromo inh: 22%; JMJD2A Tudor inh: -16%; G9a inh: 79µM*; PI5P4K alpha inh: 0

Results for O=C1Nc2ccccc2OC1CC(=O)N1CCOCC1 (stereo unspecified) ?
PLK1 PBD block: -18%; BAZ2B block: 0%; HP1b chromo inh: 47%; JMJD2A Tudor inh: -5%; G9a inh: -10%; PI5P4K alpha inh: 0

How did Cc1cccc(C(=O)NN2S(=O)(=O)c3ccccc3S2(=O)=O)c1 do in these assays?
PLK1 PBD block: -5%; HP1b chromo inh: 91%; JMJD2A Tudor inh: -2%; G9a inh: 7.1µM*; PI5P4K alpha inh: 4

How did O=C(Nc1nnc(-c2ccccc2)s1)c1cccc(S(=O)(=O)N2CCOCC2)c1 do in these assays?
PLK1 PBD block: -7%; BAZ2B block: -4%; HP1b chromo inh: 13%; JMJD2A Tudor inh: 79µM*; G9a inh: inconclusive; PI5P4K alpha inh: -8

Bioassay records deposited in PubChem by National Center for Advancing Translational Sciences (NCATS).
